Measurements taken from the supplement of paper PMC6555819.

Each sequence was assayed on PPARg:RXRa (NR concentration 180 nM, RXRa partner concentration 90 nM) (assay: PBM binding z-score (relative to random genomic background probes); higher = stronger binding; sequences stand for … in GC…GCGATTGACAGCGTAGAATGAAGG).
Outline: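 Binding z-scores take random background probes as their reference. They come from custom Agilent 4×180K protein-binding microarrays incubated 1 h with ligand-free nuclear receptor dimers, with antibodies against each partner (one per run) detecting binding. Scanned fluorescence was regression-normalized.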
CCGAGTAGTTTACGAGGGGGCATTCAGTGCGAAT gave a PBM binding z-score of -0.276. CCGAGTAGGTTACGAGGGTGCATTCAGTGCGAAT was tested, and the PBM binding z-score was 1.46. Work on TCGAGTAGGTTACGGGGGCATTCAAGGATGAAGA yielded a PBM binding z-score of 6.08. Sequence CTATGTACGTTAAGGGGGTCATTCAGTTTGAAAG has a PBM binding z-score of 3.31. With TCGAGTAGGTTACGGGGGCTTTCAGGGATGAAGA the PBM binding z-score was 3.47. Sequence CCGAGTAGGTTACGAGGGGGCATTCTGTGCGAAT has a PBM binding z-score of 2.22. Work on TCGCGTAGGTTACGGGGGCATTCAGGGATGAAGA yielded a PBM binding z-score of 4.62. In the case of TCGAGTAGGTTACGGGGGCATTCATGGATGAAGA, the PBM binding z-score was 6.11. With CTATGTAGGTTAAGGGGGTCATTCACTTTGAAAG the PBM binding z-score was 8.46. CCGAGTATGTTACGAGGGGGCATTCAGTGCGAAT gave a PBM binding z-score of 0.244. For CTATGTAGGTTAAGGGCGTCATTCAGTTTGAAAG, the PBM binding z-score was 5.29. Work on CCGAGTAGGTTACGAGGGGGCAGTCAGTGCGAAT yielded a PBM binding z-score of 2.19. For CTATGTCGGTTAAGGGGGTCATTCAGTTTGAAAG, the PBM binding z-score was 5.4. Sequence TCGAGTAGGTTAGGGGGGCATTCAGGGATGAAGA has a PBM binding z-score of 5.66. In the case of CTTTGTAGGTTAAGGGGGTCATTCAGTTTGAAAG, the PBM binding z-score was 7.86. Work on TCGAGTAGGTTACGAGGGCATTCAGGGATGAAGA yielded a PBM binding z-score of 3.58. In the case of TCGAGTAGGTTACGGAGGCATTCAGGGATGAAGA, the PBM binding z-score was 1.39.
